Reference: PubChem BioAssay
Activity calls are given as the source filed them.

Assays:
[1] = binders of probe aFSTL3 on microarray, primary screen, stem cell growth factor project, biochemical, small-molecule microarray, fluorescence 635/667 (AID 1064); conditions: higher = more signal;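 further: measures binding of the biotinylated anti-FSTL3 antibody to printed compounds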
[2] = binders from COS7 lysate, DM2A8 probe, primary screen, torsin A project, cell lysate, small-molecule microarray, fluorescence 635/667 (AID 1065); conditions: higher = more signal, COS7 lysate expressing mutant human TOR1A
[3] = binders of probe aFGF2 on microarray, primary screen, stem cell growth factor project, biochemical, small-molecule microarray, fluorescence 635/667 (AID 1067); conditions: higher = more signal;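 further: measures binding of biotinylated aFGF2 protein to printed compounds on slides; z-score merges feature fluorescence and signal-to-noise across triplicate slides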
[4] = binders of probe aFGF10 on microarray, primary screen, stem cell growth factor project, biochemical, small-molecule microarray, fluorescence 635/667 (AID 1071); conditions: higher = more signal;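 further: score merges 667 nm spot intensity and signal to noise from triplicate slides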
[5] = target: Neurogenic locus notch homolog protein 2 (Homo sapiens) (UniProt Q04721); assay: Notch2 binders on small-molecule microarrays, primary screen, biochemical, small-molecule microarray, 635 nm fluorescence, stem cell growth factors (AID 1073); conditions: Notch2 binding, higher = more signal
[6] = target: Pro-neuregulin-1, membrane-bound isoform (Homo sapiens) (UniProt Q02297); assay: NRG1 binders on small-molecule microarrays, primary screen, psychiatric disease protein project, biochemical, small-molecule microarray, fluorescence 635/667 (AID 1075); conditions: NRG1 binding, 635 nm fluorescence, higher = more signal;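 further: score combines 667 nm spot fluorescence with signal to noise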
[7] = tested on: Neuregulin-1 EGF-like domain; assay: binders of neuregulin-1 EGF-like domain, primary screen, biochemical, small-molecule microarray, 635 nm fluorescence (AID 1081); conditions: small-molecule microarray binding, higher = more signal;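 further: binding of the protein to compounds printed on small-molecule microarray slides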
[8] = FRG1 promoter luciferase signal modulators, primary screen, FRG1 inhibition for FSHD, cell-based, C2C12 myotubes, firefly/Renilla luciferase, luminescence (AID 1084); conditions: higher = more signal, called active from +8 up or from −8 down
[9] = binders of probe aFST on microarray, primary screen, stem cell growth factor project, biochemical, small-molecule microarray, fluorescence 635/667 (AID 1086); conditions: higher = more signal;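 further: score merges 667 nm fluorescence with signal-to-noise of each printed compound spot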
[10] = binders of probe aHhip on microarray, primary screen, stem cell growth factor project, biochemical, small-molecule microarray, fluorescence 635/667 (AID 1087); conditions: higher = more signal;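 further: score merges spot fluorescence at 667nm with spot signal to noise ratio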
[11] = tested on: PRMT1 (protein arginine N-methyltransferase 1); assay: PRMT1 binders on small-molecule microarrays, primary screen, biochemical, small-molecule microarray, 635 nm fluorescence (AID 1088); conditions: small-molecule microarray binding, higher = more signal;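 further: binding of Prmt1 protein to compounds spotted on small-molecule microarray slides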
[12] = yeast growth modulation, basal conditions, primary screen, YJM789 clinical isolate, OD600, 24 h (AID 1089);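 further: growth of clinical yeast isolate S. cerevisiae YJM 789 seeded 1000 cells per well; test concentration not given here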; conditions: S. cerevisiae YJM789 growth, higher = more signal, called active from +8 up or from −8 down
[13] = fission yeast growth modulation, primary screen, strain 972, OD600, 24 h, no modulator (AID 1090);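 further: basal condition with compound alone and no growth modifier present; test concentration not given here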; conditions: S. pombe 972 growth, higher = more signal, called active from +8 up or from −8 down
[14] = S. cerevisiae growth modulation with rapamycin, primary screen, strain BY4716, OD600, 96 h (AID 1091); conditions: higher = more signal, called active from +8 up or from −8 down; further: test concentration not given here
[15] = target: Torsin-1A-interacting protein 2 (Homo sapiens) (UniProt Q8NFQ8); assay: LULL1 binders on small-molecule microarray, primary screen, cell lysate, human LULL1 lysate, 635/667 nm fluorescence (AID 1092); conditions: hLULL1 lysate binding, 635 nm fluorescence, higher = more signal;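 further: probe is lysate of COS7 cells overexpressing human LULL1; score merges per-feature 667 nm fluorescence with signal-to-noise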
[16] = E. coli growth modulation, two-sided OD650, primary screen, E. coli filamentation project, strain DRC41, 24 h (AID 1093); conditions: OD650, 24 h, higher = more signal, called active from +8 up or from −8 down;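 further: MC1000 strain lacking acrAB efflux and sulA so SOS filamentation is blocked; test concentration not given here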
[17] = small-molecule microarray binders of probe aLefty2, primary screen, biochemical, biotinylated probe, 635/667 nm fluorescence (AID 1094); conditions: higher = more signal;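 further: score merges spot fluorescence near 667 nm with spot signal-to-noise ratio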
[18] = tested on: Noggin (protein binding on small-molecule microarray); assay: Noggin binders on small-molecule microarray, primary screen, biochemical, 635/667 nm fluorescence (AID 1095); conditions: 635 nm fluorescence, higher = more signal;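 further: score merges 667 nm feature fluorescence with signal to noise over triplicate slides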
[19] = target: Neurogenic locus notch homolog protein 3 (Homo sapiens) (UniProt Q9UM47); assay: NOTCH3 binders on small-molecule microarray, primary screen, biochemical, 635/667 nm fluorescence (AID 1096); conditions: NOTCH3 binding, 635 nm fluorescence, higher = more signal
[20] = small-molecule microarray binders of probe aEGFR, primary screen, biochemical, biotinylated probe, 635/667 nm fluorescence (AID 1097); conditions: higher = more signal;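 further: probe is a biotinylated anti-EGFR antibody binding compounds printed on slides; score combines fluorescence near 667 nm and signal to noise of each spot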

Chain of Neurogenic locus notch homolog protein 3 (Homo sapiens) (Q9UM47 whole entry, looked up): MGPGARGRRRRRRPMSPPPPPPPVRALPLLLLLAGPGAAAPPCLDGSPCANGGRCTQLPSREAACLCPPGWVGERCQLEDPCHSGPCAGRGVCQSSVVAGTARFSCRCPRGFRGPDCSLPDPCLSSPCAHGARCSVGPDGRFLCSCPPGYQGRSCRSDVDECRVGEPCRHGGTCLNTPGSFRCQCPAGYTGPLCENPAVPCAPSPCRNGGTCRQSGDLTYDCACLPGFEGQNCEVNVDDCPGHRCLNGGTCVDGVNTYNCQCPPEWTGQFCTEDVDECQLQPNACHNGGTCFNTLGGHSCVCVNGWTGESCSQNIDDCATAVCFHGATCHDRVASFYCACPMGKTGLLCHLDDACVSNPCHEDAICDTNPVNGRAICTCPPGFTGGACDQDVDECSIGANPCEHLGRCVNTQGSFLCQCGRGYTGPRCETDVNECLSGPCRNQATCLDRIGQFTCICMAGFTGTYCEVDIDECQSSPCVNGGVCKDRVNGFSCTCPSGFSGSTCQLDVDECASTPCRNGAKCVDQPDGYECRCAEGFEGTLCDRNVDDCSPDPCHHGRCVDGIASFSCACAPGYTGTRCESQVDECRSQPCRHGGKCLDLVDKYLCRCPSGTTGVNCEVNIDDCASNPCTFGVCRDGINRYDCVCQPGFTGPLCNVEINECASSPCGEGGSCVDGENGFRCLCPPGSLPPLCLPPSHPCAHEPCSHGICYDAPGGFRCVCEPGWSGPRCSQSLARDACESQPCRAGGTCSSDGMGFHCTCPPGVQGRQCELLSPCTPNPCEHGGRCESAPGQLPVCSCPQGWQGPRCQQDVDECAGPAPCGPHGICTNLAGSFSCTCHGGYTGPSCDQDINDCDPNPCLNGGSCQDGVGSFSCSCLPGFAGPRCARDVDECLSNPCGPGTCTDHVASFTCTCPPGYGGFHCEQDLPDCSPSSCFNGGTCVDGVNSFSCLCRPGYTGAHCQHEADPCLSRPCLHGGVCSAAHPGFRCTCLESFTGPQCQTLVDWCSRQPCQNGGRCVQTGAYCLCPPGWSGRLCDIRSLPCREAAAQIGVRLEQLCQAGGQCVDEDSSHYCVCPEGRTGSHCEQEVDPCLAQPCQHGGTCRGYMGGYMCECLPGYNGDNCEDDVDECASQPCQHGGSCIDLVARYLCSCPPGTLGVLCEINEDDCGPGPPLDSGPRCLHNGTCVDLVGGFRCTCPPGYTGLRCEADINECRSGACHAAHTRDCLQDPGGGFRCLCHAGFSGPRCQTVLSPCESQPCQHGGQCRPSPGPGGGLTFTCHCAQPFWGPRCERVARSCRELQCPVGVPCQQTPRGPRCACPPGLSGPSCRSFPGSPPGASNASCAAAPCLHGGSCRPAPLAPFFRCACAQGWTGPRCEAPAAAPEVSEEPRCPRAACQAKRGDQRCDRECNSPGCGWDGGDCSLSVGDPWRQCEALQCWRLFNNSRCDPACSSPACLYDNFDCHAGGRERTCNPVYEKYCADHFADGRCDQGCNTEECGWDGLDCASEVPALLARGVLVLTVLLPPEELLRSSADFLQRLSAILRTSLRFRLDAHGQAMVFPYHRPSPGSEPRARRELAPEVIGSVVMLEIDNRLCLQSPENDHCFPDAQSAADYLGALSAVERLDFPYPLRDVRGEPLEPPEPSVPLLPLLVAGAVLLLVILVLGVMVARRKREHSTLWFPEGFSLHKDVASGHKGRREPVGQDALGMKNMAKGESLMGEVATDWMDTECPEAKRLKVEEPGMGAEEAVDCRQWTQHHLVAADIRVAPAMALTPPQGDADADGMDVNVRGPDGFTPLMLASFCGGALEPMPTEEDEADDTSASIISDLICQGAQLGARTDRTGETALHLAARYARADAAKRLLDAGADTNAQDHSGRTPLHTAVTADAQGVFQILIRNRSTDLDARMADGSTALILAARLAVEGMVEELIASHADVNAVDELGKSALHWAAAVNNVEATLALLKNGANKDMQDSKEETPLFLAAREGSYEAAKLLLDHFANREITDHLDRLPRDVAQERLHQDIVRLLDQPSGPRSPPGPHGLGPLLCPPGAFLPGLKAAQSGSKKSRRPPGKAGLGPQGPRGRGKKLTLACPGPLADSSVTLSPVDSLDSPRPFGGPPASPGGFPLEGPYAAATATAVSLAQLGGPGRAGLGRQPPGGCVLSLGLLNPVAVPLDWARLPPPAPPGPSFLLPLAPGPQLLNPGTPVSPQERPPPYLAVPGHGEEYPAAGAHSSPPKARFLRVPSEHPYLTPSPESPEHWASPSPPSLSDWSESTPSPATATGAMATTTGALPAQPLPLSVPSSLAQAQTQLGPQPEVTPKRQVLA
Chain of Neurogenic locus notch homolog protein 2 (Homo sapiens) (Q04721 whole entry, looked up, canonical isoform): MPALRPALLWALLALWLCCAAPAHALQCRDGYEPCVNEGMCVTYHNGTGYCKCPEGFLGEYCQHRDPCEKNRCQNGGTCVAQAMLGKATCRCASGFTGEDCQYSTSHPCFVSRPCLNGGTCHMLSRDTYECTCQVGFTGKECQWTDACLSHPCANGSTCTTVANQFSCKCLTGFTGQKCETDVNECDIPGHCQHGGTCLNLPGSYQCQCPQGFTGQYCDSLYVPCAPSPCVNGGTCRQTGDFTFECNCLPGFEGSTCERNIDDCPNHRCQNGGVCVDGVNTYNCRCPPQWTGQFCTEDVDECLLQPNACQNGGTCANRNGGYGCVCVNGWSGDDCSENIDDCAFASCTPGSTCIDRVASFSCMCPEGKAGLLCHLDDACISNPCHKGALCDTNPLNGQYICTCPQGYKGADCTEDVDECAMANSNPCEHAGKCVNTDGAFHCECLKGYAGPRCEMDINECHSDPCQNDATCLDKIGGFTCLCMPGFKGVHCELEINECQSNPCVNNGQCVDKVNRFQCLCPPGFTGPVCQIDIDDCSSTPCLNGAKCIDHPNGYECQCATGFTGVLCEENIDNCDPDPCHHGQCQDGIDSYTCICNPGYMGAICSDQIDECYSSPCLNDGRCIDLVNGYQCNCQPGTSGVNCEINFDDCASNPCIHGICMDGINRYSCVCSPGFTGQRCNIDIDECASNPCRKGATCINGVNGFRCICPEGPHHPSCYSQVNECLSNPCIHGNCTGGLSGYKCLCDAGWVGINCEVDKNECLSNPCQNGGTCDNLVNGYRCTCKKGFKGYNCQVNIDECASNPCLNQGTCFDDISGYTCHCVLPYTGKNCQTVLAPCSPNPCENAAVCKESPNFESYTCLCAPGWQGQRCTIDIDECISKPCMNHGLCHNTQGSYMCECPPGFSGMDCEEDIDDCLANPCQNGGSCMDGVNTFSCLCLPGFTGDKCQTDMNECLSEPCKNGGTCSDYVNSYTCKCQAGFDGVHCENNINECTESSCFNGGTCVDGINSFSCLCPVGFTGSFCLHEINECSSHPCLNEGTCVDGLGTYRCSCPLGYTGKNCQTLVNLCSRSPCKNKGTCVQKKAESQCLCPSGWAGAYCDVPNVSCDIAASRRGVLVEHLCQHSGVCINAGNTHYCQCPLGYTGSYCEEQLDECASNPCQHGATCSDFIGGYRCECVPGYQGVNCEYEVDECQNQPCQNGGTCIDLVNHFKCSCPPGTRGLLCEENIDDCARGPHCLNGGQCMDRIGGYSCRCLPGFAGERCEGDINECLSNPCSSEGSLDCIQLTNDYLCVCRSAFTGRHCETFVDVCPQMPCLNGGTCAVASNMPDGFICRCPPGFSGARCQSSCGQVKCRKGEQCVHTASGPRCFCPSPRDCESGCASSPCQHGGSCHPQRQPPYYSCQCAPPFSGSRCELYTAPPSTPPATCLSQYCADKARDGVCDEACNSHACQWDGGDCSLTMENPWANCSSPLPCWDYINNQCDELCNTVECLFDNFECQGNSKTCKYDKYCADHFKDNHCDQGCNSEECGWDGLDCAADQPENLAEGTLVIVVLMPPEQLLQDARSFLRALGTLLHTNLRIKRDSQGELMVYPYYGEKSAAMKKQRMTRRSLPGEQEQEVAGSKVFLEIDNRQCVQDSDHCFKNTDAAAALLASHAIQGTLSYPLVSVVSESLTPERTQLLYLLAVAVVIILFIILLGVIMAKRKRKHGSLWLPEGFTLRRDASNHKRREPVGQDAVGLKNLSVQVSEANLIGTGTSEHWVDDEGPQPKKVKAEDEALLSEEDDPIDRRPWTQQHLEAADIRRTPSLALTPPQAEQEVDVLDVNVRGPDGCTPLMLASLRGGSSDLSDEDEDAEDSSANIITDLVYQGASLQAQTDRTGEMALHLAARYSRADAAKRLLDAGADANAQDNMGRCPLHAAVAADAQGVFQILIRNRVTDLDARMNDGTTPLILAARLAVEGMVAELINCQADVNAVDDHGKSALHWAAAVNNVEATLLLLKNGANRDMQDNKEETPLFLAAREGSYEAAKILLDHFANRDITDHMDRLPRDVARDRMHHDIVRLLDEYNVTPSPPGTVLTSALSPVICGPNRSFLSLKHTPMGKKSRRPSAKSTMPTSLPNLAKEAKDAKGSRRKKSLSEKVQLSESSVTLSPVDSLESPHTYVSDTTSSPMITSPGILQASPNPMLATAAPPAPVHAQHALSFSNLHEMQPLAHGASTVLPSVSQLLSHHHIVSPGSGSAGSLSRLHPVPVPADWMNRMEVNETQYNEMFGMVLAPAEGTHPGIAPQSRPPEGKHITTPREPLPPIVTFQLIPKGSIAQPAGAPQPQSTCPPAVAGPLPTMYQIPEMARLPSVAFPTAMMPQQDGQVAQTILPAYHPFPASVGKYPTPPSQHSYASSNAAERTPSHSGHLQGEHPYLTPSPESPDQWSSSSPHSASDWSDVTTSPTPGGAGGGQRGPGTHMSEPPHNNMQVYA

Structure (SMILES)	composite z-score [1]	composite z-score [2]	composite z-score [3]	composite z-score [4]	composite z-score [5]	composite z-score [6]	composite z-score [7]	z-score [8]	composite z-score [9]	composite z-score [10]	composite z-score [11]	z-score [12]	z-score [13]	z-score [14]	composite z-score [15]	z-score [16]	composite z-score [17]	composite z-score [18]	composite z-score [19]	composite z-score [20]
O=C1C[C@@H](O)[C@@H](O)[C@@H]2[C@@H]3C(=O)N(Cc4ccccc4)C(=O)[C@@H]3CC[C@H]12	-0.344	0.49	-0.129	0.339	0.438	0.235	0.632	-0.725 (inactive)	0.256	0.0053	-0.326	0.179 (inactive)	-0.253 (inactive)	-0.138 (inactive)	-0.14	-0.188 (inactive)	-0.107	0.497	0.545	-0.0171
CC(CCN1CCCc2nc(C)c(C)cc21)=NO[C@@H](C)c1cn([C@H](CO)Cc2ccccc2)nn1	-0.102	0.417	-0.0257	0.389	0.414	-0.19	0.28	-0.0338 (inactive)	0.4	-0.277	0.279	0.72 (inactive)	0.47 (inactive)	0.672 (inactive)	0.577	0.923 (inactive)	-0.114	0.78	0.713	-0.0493
CON=C(C)CCN1CCCCc2nc(C)c(C)cc21	0.367	1.01	0.0121	0.241	0.133	0.525	0.93	0.997 (inactive)	0.437	-0.0296	0.46	-0.114 (inactive)	-0.0037 (inactive)	-0.508 (inactive)	0.799	0.165 (inactive)	0.0945	0.572	0.397	0.0978
COC(=O)CC=C[C@@H](C)[C@@H](C=NOC[C@@H](O)COCc1ccco1)NS(=O)(=O)c1ccc(C)cc1	-0.568	0.9	-0.162	-0.28	-0.572	-0.767	-0.929	0.184 (inactive)	-0.0225	-0.0237	0.0315	0.0457 (inactive)	1.02 (inactive)	0.0521 (inactive)	-1.12	0.835 (inactive)	-0.202	0.704	-0.834	-0.195
C[C@H]1CC[C@@H](C(=O)O)N[C@@H]1c1ccc(C#Cc2ccccc2)cc1	-0.214	0.0872	0.0166	0.505	1.32	0.736	1.24	3.31 (inactive)	0.316	0.176	1.52	-26.4 (active)	-21.1 (active)	-3.15 (inactive)	1.78	0.161 (inactive)	-0.0615	0.875	1.09	0.0651
COc1ccc(COC(=O)NN=C2C[C@@H](O)[C@@H](O)[C@@H]3[C@@H]4C(=O)N(C(C)(C)C)C(=O)[C@@H]4CC[C@@H]23)cc1	-0.31	1.1	-0.0243	0.568	1.14	0.173	0.644	1.24 (inactive)	0.413	-0.204	1.16	-1.26 (inactive)	-0.573 (inactive)	-0.731 (inactive)	0.515	1.09 (inactive)	-0.005	0.0364	1.02	-0.03
COC(=O)[C@H](C)NC(=O)CCC1CC(OC(=O)NCc2ccc3c(c2)OCO3)CC2(CCCC(COC(=O)NCCCN3CCCC3=O)O2)O1 (stereo not given in full)	-0.869	0.62	-0.0397	0.469	0.829	0.357	1.04	-0.787 (inactive)	1.3	0.0373	1.45	0.395 (inactive)	0.642 (inactive)	0.502 (inactive)	0.908	-0.223 (inactive)	-0.155	0.424	1.1	-0.0128
O=C1[C@H]2[C@H]3[C@H](O)[C@H](O)CC(=NOC[C@@H](O)COCc4ccco4)[C@@H]3CC[C@H]2C(=O)N1C1CCCCC1	-0.679	2.04	-0.16	-0.357	0.0224	-0.459	1.2	0.219 (inactive)	-0.045	0.235	1.39	1.61 (inactive)	-0.0798 (inactive)	-0.133 (inactive)	1.25	0.61 (inactive)	-0.061	1.75	0.437	0.0583
C=CC[C@@H]1C=CC(ON=C(C)C)[C@@H](CO)O1 (stereo not given in full)	0.0856	-0.809	-0.196	-0.246	-0.561	-0.34	-0.0889	1.35 (inactive)	-0.238	0.107	-0.316	1.03 (inactive)	0.446 (inactive)	1.16 (inactive)	-0.632	0.452 (inactive)	-0.103	-0.117	-1.08	-0.215
C=CC[C@@H]1C=C[C@H](ON=C[C@@H](NS(=O)(=O)c2ccc(C)cc2)[C@H](C)C=CCC(=O)OC)[C@@H](CO)O1	-0.172	0.571	-0.134	0.2	-0.0681	-0.209	0.476	-0.0545 (inactive)	-0.0961	0.289	-0.248	-0.605 (inactive)	0.757 (inactive)	-0.0333 (inactive)	0.324	0.354 (inactive)	-0.11	0.659	-0.531	-0.0715
